The values below come from PubChem BioAssay (Tox21).

The nature of assay [1]: Nuclear factor erythroid 2-related factor 2/antioxidant responsive element (Nrf2/ARE) small molecule agonists: qHTS cell viability counter screen in human keratinocytes (AID 1919968; active = well fitted curve in the direction sought with a large enough effect in the repeat runs; an effect the other way counts as inactive or inconclusive; note: nearly all actives have a fitted effect of over 55% in size). In outline:
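In human HaCaT keratinocytes stably expressing an ARE-driven luciferase, compound exposure lasted 23 h at 37 C under 5% CO2. Viable cells are quantified with a protease-based fluorogenic reagent (CellTiter-Fluor) read 1 h after addition.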
Background: Quantitative high-throughput screening tests each substance at several concentrations.

Assay [2] is described as follows: Nuclear factor erythroid 2-related factor 2/antioxidant responsive element (Nrf2/ARE) small molecule agonists: luciferase reporter gene qHTS assay in human keratinocytes (AID 1919969). Note: nearly all actives have a fitted effect of over 35% in size. Note: potency is the fitted concentration of half-maximal effect.
Assay [3] addresses Gonadotropin-releasing hormone receptor (Homo sapiens) (UniProt P30968). As to the kind of experiment: Human gonadotropin-releasing hormone receptor (GnRHR) small molecule agonists, calcium flux assay in GnRHR-HEK293 cells (AID 1920063). Note: nearly all actives have a fitted effect of over 35% in size. In outline: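 Intracellular calcium rise is the read-out: engineered human GnRHR HEK293 cells, dye-loaded, are exposed to DMSO-dissolved compounds and fluorescence at Ex/Em 480/540 is tracked for 3 min.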
In general terms: Calcium assays in cells follow changes in intracellular calcium, usually with a dye or a luminescent sensor.

Assay [4] deals with KiSS-1 receptor (Homo sapiens) (UniProt Q969F8). As to the kind of experiment: Human kisspeptin (KISS1R) small molecule agonists, calcium flux assay in KISS1R-HEK293 cells (AID 1920064; active = well fitted curve in the direction sought with a large enough effect in the repeat runs; an effect the other way counts as inactive or inconclusive). In outline:
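Concentration-response testing used 15 concentrations in triplicate on human KISS1R-expressing HEK293 cells. Calcium-dependent fluorescence (Ex/Em 480/540) was followed kinetically for 3 min after compound transfer.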

Assay [5] can be described thus: G protein-coupled receptor (GPCR) small molecule agonists, calcium flux assay: HEK293 wild type cell line counter screen (AID 1920065). In outline:
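Fluorescence intensity signals activation. After overnight (18 h) culture and a 1 h calcium dye load at 37 C, compounds are added by pin tool and the plate read at 480/540 nm for 3 min in 1 s steps.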

Assay [6] in a line: p53 small molecule agonists, cell-based qHTS assay with human liver microsomes (AID 1963577).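 Note: p53 response element beta-lactamase reporter cells with liver microsomes plus NADPH.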 In outline:
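p53RE-bla cells; 5 h settle, 37 C/5% CO2; cpd + HLM 0.5 mg/mL + NADPH 0.5 mg/mL (final); 16 h 37 C; LiveBLAzer 2 h RT dark; fluorescence readout.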

Assay [7] can be described thus: p53 small molecule agonists, cell-based qHTS assay with rat liver microsomes (AID 1963578). In outline:
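Rat liver microsome activation: microsomes 0.5 mg/mL, NADPH 0.5 mg/mL final; p53RE-bla cells, 16 h 37 C; LiveBLAzer readout, 2 h RT dark.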

Assay [8] can be described thus: p53 small molecule agonists, cell-based qHTS assay with human liver microsomes: qHTS cell viability counter screen (AID 1963579). Note: nearly all actives have a fitted effect of over 45% in size. In outline: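 Luminescent CellTiter-Glo read-out, 30 min at room temperature, gauged cytotoxicity in p53RE-bla cells exposed 16 h at 37 C to DMSO-dissolved compounds with metabolic activation by human liver microsomes and NADPH, each 0.5 mg/mL final.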

The nature of assay [9]: p53 small molecule agonists, cell-based qHTS assay with rat liver microsomes: qHTS cell viability counter screen (AID 1963580). Note: nearly all actives have a fitted effect of over 45% in size. In outline:
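After the beta-lactamase ratio was read, CellTiter-Glo was added to the same wells and luminescence measured at 30 min; cells had been treated 16 h at 37 C with compounds, rat liver microsomes and NADPH (0.5 mg/mL final each).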

Assay [10] can be described thus: p53 small molecule agonists, cell-based qHTS assay: qHTS cell viability counter screen (AID 1963581). Note: nearly all actives have a fitted effect of over 45% in size. In outline: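 Luminescence from CellTiter-Glo, reflecting ATP content, serves as the cytotoxicity measure; it is taken after the 2 h reporter substrate step in HCT-116 p53RE-bla cells dosed for 16 h at 37 C.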
Assay [11] in a line: p53 small molecule agonists, cell-based qHTS assay (AID 1963582; active = well fitted activation curve with a large enough effect in the signal ratio in the repeat runs, not every such curve was filed as active; the % refers to the signal ratio). In outline:
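After plating, p53RE-bla cells sat 5 h in the incubator; compounds or DMSO vehicle were pinned in; a 16 h incubation at 37 C followed; FRET substrate was added and, 2 h later at RT, fluorescence was measured.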

Assay [12] concerns the target 5-hydroxytryptamine receptor 2A (Homo sapiens) (UniProt P28223). As to the kind of experiment: 5-hydroxytryptamine receptor 2A (HTR2A) small molecule agonists, cell-based qHTS assay (AID 1963587). Note: nearly all actives have a fitted effect of over 30% in size. In outline: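 CHO cells stably expressing human HTR2A, plated 18 h, loaded with calcium dye 1 h at 37 C. Agonist mode: compounds added and intracellular calcium fluorescence recorded kinetically for 2 min at 1 sec intervals.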

The target of assay [13] is Muscarinic acetylcholine receptor M1 (Homo sapiens) (UniProt P11229). As to the kind of experiment: Cholinergic receptor muscarinic 1 (CHRM1) small molecule antagonists, cell-based qHTS assay (AID 1963588). Note: nearly all actives have a fitted effect of over 40% in size. Note: potency is the fitted concentration of half-maximal effect. In outline: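 Compounds were tested at 15 concentrations in three independent runs. Dye-loaded CHRM1-CHO cells were exposed 5 min at room temperature before stimulation by acetylcholine added at 50nM. Intracellular calcium was read kinetically on FDSS for 3 min.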

For assay [14] the target is unchanged. As to the kind of experiment: Cholinergic receptor muscarinic 1 (CHRM1) small molecule agonists, cell-based qHTS assay (AID 1963589). Note: nearly all actives have a fitted effect of over 35% in size. In outline: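 Fluorescent calcium dye reports M1 activation in stably transfected CHO cells. Compounds, 15 concentrations, added after 1 h dye loading at 37 C; kinetic reading at 1 sec intervals.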
Assay [15] can be described thus: cAMP Responsive Elements (CRE) small molecule agonists, cell-based qHTS assay (AID 1963590). In outline:
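Compound exposure lasted 3 h at 37 C/5% CO2 in CRE-bla HEK 293T cells grown in assay medium with 10% dialyzed FBS and 25 mM HEPES. Reporter signal came from LiveBLAzer B/G FRET substrate, 2 h, room temperature.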

The nature of assay [16]: cAMP Responsive Elements (CRE) small molecule antagonists, cell-based qHTS assay (AID 1963591; active = well fitted inhibition curve with a large enough effect in the signal ratio in the repeat runs, not every such curve was filed as active; the % refers to the signal ratio). In outline: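 Stimulation used NKH477 at a final 0.25 uM for 3 h in compound-treated CRE-bla HEK293T cells, seeded 18 h beforehand. Reporter activity was measured with LiveBLAzer B/G FRET substrate after 2 h at room temperature.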
For assay [17], the target named is Beta-2 adrenergic receptor (Homo sapiens) (UniProt P07550). As to the kind of experiment: Adrenergic beta2 receptor (ADRB2) small molecule antagonists, cell-based qHTS assay (AID 1963592). Note: nearly all actives have a fitted effect of over 50% in size. Note: potency is the fitted concentration of half-maximal effect. In outline: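 Assay format: CHO-ADRB2 cells, 18-20hr seeding at 37C/5% CO2, then compound plus 1nM isoproterenol agonist mix for 0.5hr RT. Homogeneous time-resolved fluorescence cAMP detection after 1hr, expressed as 665/615 nm ratio.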

Assay [18] addresses D(2) dopamine receptor (Homo sapiens) (UniProt P14416). The assay can be described thus: Dopamine D2 receptor (DRD2) small molecule agonists, cell-based qHTS assay (AID 1963594). Note: nearly all actives have a fitted effect of over 35% in size. In outline: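 HEK293 cells stably expressing human DRD2, pre-treated with PDE inhibitor Ro20-1724 (0.1 mM final) and compound 10 min at room temperature, then stimulated with NKH477 (200nM […]) for 30 min. cAMP read by HTRF (665/620 nm).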

Assay [19] shares this target. The assay can be described thus: Dopamine D2 receptor (DRD2) small molecule antagonists, cell-based qHTS assay (AID 1963595; active = well fitted inhibition curve with a large enough effect in the signal ratio in the repeat runs, with a control signal flat; the % refers to the signal ratio). In outline:
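Antagonist mode in DRD2-HEK293 cells: after compound addition with 0.1 mM Ro20-1724, cells received quinpirole (12 nM) and NKH477 (200 nM) for 30 min at room temperature; HTRF cAMP read after 1 h detection.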

For assay [20], the target named is 5-hydroxytryptamine receptor 2A (Homo sapiens) (UniProt P28223). As to the kind of experiment: 5-hydroxytryptamine receptor 2A (HTR2A) small molecule antagonists, cell-based qHTS assay (AID 1963586). Note: nearly all actives have a fitted effect of over 45% in size. Note: potency is the fitted concentration of half-maximal effect. In outline:
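CHO cells stably expressing human HTR2A were plated for 18 h at 37 C, then loaded with calcium dye for 1 h. Compounds were preincubated 5 min at room temperature before DOI (4 nM solution) was added. Kinetic fluorescence was read for 3 min.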

SMILES strings stand for the structures. Results filed as inconclusive are left out. Activity calls are given as the source filed them. Unless noted, calls come from the whole dose curve.

Sequence of Gonadotropin-releasing hormone receptor (Homo sapiens) (P30968 whole entry, looked up): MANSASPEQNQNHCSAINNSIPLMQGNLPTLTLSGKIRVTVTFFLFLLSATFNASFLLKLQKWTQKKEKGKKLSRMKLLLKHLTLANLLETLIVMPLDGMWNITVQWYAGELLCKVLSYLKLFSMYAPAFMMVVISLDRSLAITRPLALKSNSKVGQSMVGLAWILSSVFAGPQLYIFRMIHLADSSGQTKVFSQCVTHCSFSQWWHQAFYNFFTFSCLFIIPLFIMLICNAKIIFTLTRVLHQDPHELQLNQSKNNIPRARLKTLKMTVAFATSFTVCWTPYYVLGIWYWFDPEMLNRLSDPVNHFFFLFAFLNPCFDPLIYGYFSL
Sequence of 5-hydroxytryptamine receptor 2A (Homo sapiens) (P28223 whole entry, looked up): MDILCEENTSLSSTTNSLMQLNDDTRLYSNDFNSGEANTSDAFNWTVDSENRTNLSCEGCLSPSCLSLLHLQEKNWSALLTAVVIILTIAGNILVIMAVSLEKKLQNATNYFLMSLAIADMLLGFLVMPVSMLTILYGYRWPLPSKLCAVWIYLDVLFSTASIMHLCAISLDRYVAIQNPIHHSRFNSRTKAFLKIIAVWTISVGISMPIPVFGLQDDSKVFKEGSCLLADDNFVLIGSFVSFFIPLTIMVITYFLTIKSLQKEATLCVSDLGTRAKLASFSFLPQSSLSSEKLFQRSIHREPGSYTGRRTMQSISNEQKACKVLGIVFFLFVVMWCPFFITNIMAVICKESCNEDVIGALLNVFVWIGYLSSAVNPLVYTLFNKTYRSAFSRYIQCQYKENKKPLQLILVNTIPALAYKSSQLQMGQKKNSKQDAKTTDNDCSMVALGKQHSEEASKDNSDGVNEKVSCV
Sequence of Muscarinic acetylcholine receptor M1 (Homo sapiens) (P11229 whole entry, looked up): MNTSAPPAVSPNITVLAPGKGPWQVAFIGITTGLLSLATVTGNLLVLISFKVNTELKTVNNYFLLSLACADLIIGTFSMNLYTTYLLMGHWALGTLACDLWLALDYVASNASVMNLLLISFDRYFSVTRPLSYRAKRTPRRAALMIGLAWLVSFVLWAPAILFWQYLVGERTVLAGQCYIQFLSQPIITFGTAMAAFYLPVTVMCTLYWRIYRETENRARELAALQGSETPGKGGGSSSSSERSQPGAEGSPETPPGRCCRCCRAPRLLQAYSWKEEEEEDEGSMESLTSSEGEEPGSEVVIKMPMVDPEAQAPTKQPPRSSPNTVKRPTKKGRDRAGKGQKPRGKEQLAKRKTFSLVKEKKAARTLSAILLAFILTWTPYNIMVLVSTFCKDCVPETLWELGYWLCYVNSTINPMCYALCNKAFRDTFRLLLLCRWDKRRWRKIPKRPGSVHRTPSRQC
Sequence of KiSS-1 receptor (Homo sapiens) (Q969F8 whole entry, looked up): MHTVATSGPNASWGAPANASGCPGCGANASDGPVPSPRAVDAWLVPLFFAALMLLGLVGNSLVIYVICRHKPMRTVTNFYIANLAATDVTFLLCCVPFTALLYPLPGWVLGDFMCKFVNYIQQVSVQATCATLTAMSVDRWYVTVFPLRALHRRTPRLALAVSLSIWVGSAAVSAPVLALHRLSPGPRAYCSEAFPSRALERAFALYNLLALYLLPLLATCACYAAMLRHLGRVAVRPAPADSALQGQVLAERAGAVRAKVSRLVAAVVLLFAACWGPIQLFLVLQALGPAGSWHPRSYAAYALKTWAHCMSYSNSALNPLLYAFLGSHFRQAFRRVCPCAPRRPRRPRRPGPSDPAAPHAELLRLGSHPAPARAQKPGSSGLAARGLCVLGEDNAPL
Sequence of D(2) dopamine receptor (Homo sapiens) (P14416 whole entry, looked up): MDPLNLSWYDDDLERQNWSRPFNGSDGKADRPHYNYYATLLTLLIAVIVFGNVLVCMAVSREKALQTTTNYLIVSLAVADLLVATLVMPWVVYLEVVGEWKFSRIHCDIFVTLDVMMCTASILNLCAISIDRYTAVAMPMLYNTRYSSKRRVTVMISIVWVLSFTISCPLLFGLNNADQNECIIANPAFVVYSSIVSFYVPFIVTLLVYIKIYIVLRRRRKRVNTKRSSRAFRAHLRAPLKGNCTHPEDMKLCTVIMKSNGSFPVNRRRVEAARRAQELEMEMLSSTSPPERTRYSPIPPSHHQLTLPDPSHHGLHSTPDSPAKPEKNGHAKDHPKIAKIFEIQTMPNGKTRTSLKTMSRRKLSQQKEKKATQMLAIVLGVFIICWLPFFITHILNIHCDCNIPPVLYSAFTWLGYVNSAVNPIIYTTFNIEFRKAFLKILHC
Sequence of Beta-2 adrenergic receptor (Homo sapiens) (P07550 whole entry, looked up): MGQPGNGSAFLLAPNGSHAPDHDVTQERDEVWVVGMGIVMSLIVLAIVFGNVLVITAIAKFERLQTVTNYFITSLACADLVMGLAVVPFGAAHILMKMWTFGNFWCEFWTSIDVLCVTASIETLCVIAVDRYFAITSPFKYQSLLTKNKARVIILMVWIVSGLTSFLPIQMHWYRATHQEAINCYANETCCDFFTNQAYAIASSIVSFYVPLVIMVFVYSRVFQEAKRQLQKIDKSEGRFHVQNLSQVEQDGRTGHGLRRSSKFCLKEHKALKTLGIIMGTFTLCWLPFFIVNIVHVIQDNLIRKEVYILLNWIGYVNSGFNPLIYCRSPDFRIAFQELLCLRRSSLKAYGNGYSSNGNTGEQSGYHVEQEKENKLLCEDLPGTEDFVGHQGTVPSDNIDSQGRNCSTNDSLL

For the molecule `O=[N+]([O-])c1ccc(CCl)cc1`, the Potency result in assay [1], in assay [3], in assay [4], in assay [5], in assay [6] and in assay [7] was “inactive” in each case. Besides, the Potency result in [8], in assay [9], in assay [10], in assay [11], in assay [12] and in assay [13] was “inactive” in each case. Besides, the Potency entry in assay [14], in assay [15], in [16], in assay [17], in [18] and in [19] was “inactive” throughout. In addition, the Potency in assay [2] is 60.1 µM (active).
`Oc1ccc(Cl)c(Cl)c1Cl`: the Potency result in assay [1], in assay [2], in [3], in [4], in assay [5] and in assay [6] was “inactive” in each case. Also, the Potency result in assay [7], in assay [8], in [9], in assay [10], in [11] and in assay [20] was “inactive” each time. For the same molecule, the Potency entry in assay [12], in [14], in assay [16], in [17], in [18] and in [19] was “inactive” each time.
With `CC(C)[C@@H](Nc1ccc(C(F)(F)F)cc1Cl)C(=O)OC(C#N)c1cccc(Oc2ccccc2)c1` (some centres undefined), the Potency result in [1], in assay [2], in [3], in assay [4], in assay [5] and in [6] was “inactive” in each case. Moreover, the Potency result in assay [7], in [8], in [9], in [10], in assay [11] and in assay [20] was “inactive” in each case. Moreover, the Potency entry in assay [12], in [14], in [16], in assay [17] and in [19] was “inactive” each time.
`CC(C)NCC(O)c1ccc([N+](=O)[O-])cc1` (centres undefined): the Potency result in [1], in [2], in assay [3], in assay [4], in [5] and in [6] was “inactive” each time. For the same molecule, the Potency result in assay [7], in [8], in assay [9], in assay [10], in [11] and in assay [20] was “inactive” throughout. The Potency entry in assay [12], in assay [13], in assay [14], in assay [15], in assay [16] and in [19] was “inactive” each time. Also, the Potency in [17] was 5.96 µM (active).
Regarding `CCC(C)Br` (centres undefined), the Potency result in assay [1], in [2], in assay [3], in assay [4], in assay [5] and in assay [6] was “inactive” each time. Further, the Potency result in assay [7], in assay [8], in assay [9], in [10], in [11] and in assay [20] was “inactive” each time. Besides, the Potency result in assay [12], in assay [14], in assay [15], in assay [16], in assay [17] and in assay [18] was “inactive” each time. The Potency result in assay [19] is “inactive”.
As for `O=C(O)CC(Cl)C(=O)O` (centres undefined), the Potency entry in [1], in [2], in [3], in [4], in [5] and in [6] was “inactive” in each case. For the same molecule, the Potency entry in [7], in assay [8], in [9], in assay [10], in assay [11] and in assay [20] was “inactive” throughout. In addition, the Potency result in assay [12], in [13], in [14], in [15], in assay [17] and in assay [18] was “inactive” throughout.
For `CC(Cc1ccccc1)NCc1ccccc1Cl` (centres undefined), the Potency result in assay [1], in assay [2], in assay [3], in assay [4], in [5] and in assay [6] was “inactive” each time. The Potency result in assay [7], in assay [8], in [9], in [10], in [11] and in assay [20] was “inactive” each time. For the same molecule, the Potency entry in assay [12], in [13], in [14], in assay [15] and in assay [16] was “inactive” each time.
For the molecule `CCC(=O)C(CCN(C)C)(c1ccccc1)c1ccccc1`, the Potency result in assay [1], in assay [2], in assay [3], in assay [4], in assay [5] and in assay [6] was “inactive” throughout. In addition, the Potency result in [7], in assay [8], in [9], in [10], in assay [11] and in assay [12] was “inactive” in each case. The Potency result in [17], in assay [18] and in assay [19] was “inactive” throughout. For the same molecule, the Potency in [20] was 16.3 µM (active); in assay [13] it was 11.6 µM (active).
